# Where “and” joins values, the source holds several entries; their conditions need not be identical. Identical values can stand only once. Records with an inconclusive call do not appear. A number with no mark means an inactive call. Calls of active or inactive are those of the source. Calls come from the whole dose curve; as a rule, active = well fitted cell-killing curve with a large enough effect in the repeat runs; inconclusive = weak or mixed curves, or effect the other way; inactive = flat fitted curve, though single readings scatter.
# Assay: qHTS RealTime-Glo MT Cell Viability Assay in HEK293 cells - 24 hour (AID 1224886); note: nearly all actives have a fitted effect of over 50% in size; for activity change, negative = cytotoxicity: top concentration of the series differs between compounds
# Details: RealTime-Glo luminescence; series mostly up to 76.8 µM; activity change, negative = cytotoxicity: at the top concentration
# Text: National Center for Advancing Translational Sciences [NCATS]
# NIH Chemical Genomics Center [NCGC]
# U.S. Environmental Protection Agency [EPA]
# National Institutes of Environmental Health Sciences [NIEHS]
# National Toxicology Program [NTP]
# U.S. Food and Drug Administration [FDA]
# Measure of cell viability is critical in the cell-base assay. Analysis of cell viability is necessary for the characterization of cell responses to cytotoxic drugs and environmental stress. A RealTime-Glo MT Cell Viability Assay to monitor cell viability in real time of continues cell culture during 40 hours of compound treatment was used to screen Tox21 10K library compounds in Hek293 cells. The RealTime-Glo MT Cell Viability Assay is a nonlytic, homogeneous, bioluminescent method to measure cell viability in real time using a simple, plate-based method. The assay involves adding NanoLuc luciferase and a cell-permeant prosubstrate to cells in culture. Viable cells reduce the proprietary prosubstrate to generate a substrate for NanoLuc luciferase. This substrate diffuses from cells into the surrounding culture medium, where it is rapidly used by the NanoLuc Enzyme to produce a luminescent signal. The signal correlates with the number of viable cells, making the assay well suited for cytotoxicity studies.
# Tox21 Assay Protocol Summary:
# The mixture of Hek293 cell suspension and reagents were dispensed at 600cells/6 ul/well in 1536-well tissue culture treated black solid bottom plates using a Multidrop dispenser. After the assay plates were incubated at a 37 C/5% CO2 incubator for 5 hours, 23 nL of compounds dissolved in DMSO, positive and negative controls was transferred to the assay plate by a pintool work station. The plates were incubated at 37 C for 40 hours. The luminescence intensity were measured at 0h, 8h, 16h, 24h, 32h and 40h time points using ViewLux plate reader during compound treatment.
# % is set by controls: 0 for no effect and ±100 for the full control effect; potency is the fitted concentration of half-maximal effect.
SMILES,"activity change, negative = cytotoxicity",Potency
CNN,3.04%,
CCOP(=O)(OCC)Oc1cc(C)nc(C(C)C)n1,4.25%,
CNC(=O)/C=C(\C)OP(=O)(OC)OC,7.5%,
COc1nc(C)nc(NC(=O)NS(=O)(=O)c2ccccc2Cl)n1,4.75%,
CC(C)N(C(=O)SC/C(Cl)=C/Cl)C(C)C,-24.3%,
Brc1ccc(Oc2ccc(Br)cc2Br)c(Br)c1,,49 µM (active)
O=S(=O)(O)F,0.617%,
Clc1ccc(C(c2ccc(Cl)cc2)C(Cl)Cl)cc1,,44.4 µM (active) and 43.6 µM (active)
N#Cc1c2ccccc2cc2ccccc12,-10.8%,
Nc1ccc(Cl)cc1C(=O)c1ccccc1F,-15% [at 35.3 µM],
Oc1ccc(Cl)c(Cl)c1,-18.2%,
COc1c2c(cc3c1OCO3)CCN(C)C2,-7.3% [at 35.3 µM],
Brc1cccc(-c2ccccc2)c1,-13.1%,
O=S1OCC2C(CO1)C1(Cl)C(Cl)=C(Cl)C2(Cl)C1(Cl)Cl (stereo not given),,21.9 µM (active) and 38.9 µM (active)
ClC1=C(Cl)[C@]2(Cl)[C@H]3[C@H]([C@@H]4C=C[C@H]3C4)[C@@]1(Cl)C2(Cl)Cl,,43.6 µM (active)
CCNc1nc(NC(C)C(C)C)nc(SC)n1 (stereo not given),-25.4%,
O=[N+]([O-])c1cc(C(F)(F)F)c(Cl)c([N+](=O)[O-])c1Nc1ncc(C(F)(F)F)cc1Cl,,1.74 µM (active)
CCOC(=O)Cc1ccccc1,15.7%,
O=C(CCCCl)c1ccc(F)cc1,1.02% [at 35.3 µM],
O=[N+]([O-])c1cccc2cccc([N+](=O)[O-])c12,-7.64%,

SMILES,"activity change, negative = cytotoxicity",Potency
O.O.O.O.O.O.O=S(=O)([O-])[O-].[Ni+2],-24.4% [at 35.3 µM],
COP(=O)(OC)O/C(=C\Cl)c1cc(Cl)c(Cl)cc1Cl,-14.7%,
CCOP(=O)(Sc1ccccc1)Sc1ccccc1,-11.1%,
O=C(O)[C@H](O)[C@@H](O)C(=O)O,3.19%,
CCC(C)Br (stereo not given),9.25%,
Fc1ccc(C(OCCN2CCN(CCCc3ccccc3)CC2)c2ccc(F)cc2)cc1,,9.52 µM (active)
Cc1c([N+](=O)[O-])cc2c(c1[N+](=O)[O-])C(C)(C)CC2(C)C,-1.57%,
O=C(Nc1ccc(F)cc1F)c1cccnc1Oc1cccc(C(F)(F)F)c1,4.11%,
C=CC(=C)C,11.4%,
Cc1cc2c3c(c1)C(c1ccccc1)=N[C@@H](NC(=O)c1ccncc1)C(=O)N3CC2,-2.06%,
CC(C)NCC(O)c1ccccc1Cl (stereo not given),0.087% [at 35.3 µM],
CCCCn1cc[n+](C)c1 (tested in a mixture with another compound),-0.293%,
ClSC(Cl)(Cl)Cl,7.31%,
CCC(C)Nc1c([N+](=O)[O-])cc(C(C)(C)C)cc1[N+](=O)[O-] (stereo not given),-25.5%,
CC(=O)[O][Pb]([c]1ccccc1)([c]1ccccc1)[c]1ccccc1,,0.436 µM (active)
C#CCO,4.88%,
CCCCCON=O,-6.06%,
CCc1cccc(C)c1N(C(=O)CCl)[C@@H](C)COC,-25.5%,
O=C(O)CCCCCCNC1c2ccccc2CCc2ccccc21,10.9% [at 35.3 µM],
COP(=S)(OC)Oc1ccc([N+](=O)[O-])c(C)c1,-0.806%,

# From PubChem BioAssay (Tox21)
